# Measurements as given in the OligoGym collection.
# Molecular target: LRRC45
# Assay: pooled miR-30 sensor sort-seq; sequence = guide strand
# Details: shRNA
# Note: reference of the scale not given here.
row,Sequence,sensor-assay potency score (higher = more potent)
1,AATAGTCTCCATCAAGTCGAGG,-1.73
2,TTGAGAGCGTTGATGATGGAGT,-0.215
3,TTATCAATAGTCTCCATCAAGT,-1.42
4,TGACATGCTGGTCATCTCCTGC,-0.943
5,TGCAGCTTCCTGCTGCTCCAGC,-1.24
6,TGAACTTCCGCTCCAACTCGTC,-0.925

# Molecular target: LRRC8D
# Assay: as above
# Details: shRNA
row,Sequence,sensor-assay potency score (higher = more potent)
1,TTGTAGCTCACATCTAAGCATC,-1.4
2,TTTGTAAACATTCAGTAGCGGC,-0.948
3,TTATGAATGACTAACTTTGTAA,-0.367
4,TTTTTGAGCAAATACACCCAGG,-0.941
5,TGATCTTCCACAACAAGCCCGC,-0.444
6,TTAAGTACAACTCTCGAAGGTT,0.166
7,TTATCCAGGATTGTCATGCTGG,-0.286
8,TAACATAACAACAGCTAGGTAA,-0.029
9,TATAGATCAAGTCACTATCTTC,-0.519
10,TTAACATAACAACAGCTAGGTA,-0.589
11,TAAGGTGCCGCAACTCTCGGAG,0.33
12,TAGCTCACATCTAAGCATCTGA,0.32
